High-throughput results as filed in PubChem.
ANO1 activ = activates or potentiates the mouse TMEM16A chloride channel; Q8BHY3; HEK293 TMEM16A/YFP-H148Q/I152L, iodide quench fluorescence; hits give low values; B-score at 10 µM; hit rate 0.3% among 340,000;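 active means fluorescence-ratio B-score plate-corrected deviation score at least 3 library SD below zero, with starting fluorescence score within 5 deviations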;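 further: channel opened by trigger with iodide after compound preincubation; score built on the fluorescence ratio of max minus min over baseline; more negative score means more quench and so TMEM16A activation or potentiation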
TMEM16A inh = blocks the mouse calcium-activated chloride channel TMEM16A. HEK293 TMEM16A/YFP iodide influx fluorescence, ionomycin. normalized B-score (activity score, 25-100; higher = stronger inhibition) at 10 µM. hit rate 1.2% among 310,000. AID 588511;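 active means ratio plate-corrected score three or more library SD toward inhibition, starting fluorescence score within five deviations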;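 further: score derived from kinetic fluorescence span divided by baseline fluorescence per well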
CHT block = human CHT choline transport inhibition | B-score at 10 µM | CHT-expressing cells, membrane potential dye, choline response; hits give low values | hit rate 0.86% among 310,000 | Q9GZV3;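 active means B-score over 3 SD under the library average, and starting fluorescence ratio not unusually high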;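 further: choline stimulus applied at its EC90 after an EC20 pre-addition; B-score computed on integrated fluorescence ratio after choline addition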
Kir21 block = blocks the mouse Kir2.1 inward-rectifier potassium channel. HEK293-Kir2.1, FluxOR thallium flux fluorescence; hits give low values. P35561. B-score at 10 µM. hit rate 0.85% among 310,000. AID 1672;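 active means fluorescence ratio B-score at or below minus 3 SD of library scores, with starting-brightness B-score within 2 SD, cut at about -4.2 in these data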;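 further: channel flux triggered by added potassium and thallium sulfate stimulus; B-score of peak minus minimum fluorescence over baseline after thallium stimulus; more negative B-score means stronger Kir2.1 block with less thallium influx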
CHT PAM = human CHT allosteric activation. CHT-expressing cells, membrane potential dye, choline EC20; hits give high values; LV-AA mutant CHT in HEK293 cells. B-score at 10 µM. hit rate 0.49% among 310,000. AID 488977;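 active means initial fluorescence not abnormally high and integrated response B-score, plate-corrected, over 3 SD above library mean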
Rce1 inh = inhibitors of yeast Ras-converting enzyme | Q03530 | hit rate 0.27% among 290,000 | yeast membranes, quenched prenylated peptide cleavage fluorescence | calls only | AID 2563;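 active means fall in fluorescence gain of 50% or more versus controls, with final raw signal at or below 3038400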;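 further: plate controls were neutral control wells for no effect and wells lacking membranes for full effect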
Active calls of the source: *; i = inactive; x = no result shown; + = active, no number. Hits are enriched below; roughly 3.2% of the tested compounds scored in any of these assays.

SMILES | ANO1 activ | TMEM16A inh | CHT block | Kir21 block | CHT PAM | Rce1 inh
COc1ccc(C(=O)Cn2nnc(-c3ccccc3NC(=O)c3ccco3)n2)cc1 | -11* | i | i | 0.48 | i | i
Cc1c(Cl)sn(-c2ccc(Cl)cc2)c1=O | -13.9* | x | x | x | x | x
COc1cc(/C=C2\C(=N)N3N=C(S(=O)(=O)CC(C)C)SC3=NC2=O)ccc1OC(=O)c1ccco1 | x | i | -5.43* | -6.01* | i | i
CNCCCCOc1ccc(C(C)(C)C)cc1Cl | i | i | i | -4.87* | i | i
CCc1ccccc1OCc1nnc(N)s1 | i | 25* | i | 0.42 | i | i
COc1ccc(S(=O)(=O)N(C)C[C@H]2Oc3ccc(NC(=O)Nc4ccc5c(c4)OCO5)cc3C(=O)N([C@H](C)CO)C[C@@H]2C)cc1 | i | x | x | x | x | x
N=c1c2c(ncn1CCCO)Oc1ccc3ccccc3c1C2c1ccccc1 (stereo not drawn) | i | i | i | -4.24* | i | i
CCCCn1c(SCC(N)=O)nc2ccc(N3CCOCC3)cc2c1=O | i | i | i | 0.24 | i | i
CCOC(=O)c1sc(Nc2nc3c(OC)cccc3s2)nc1C | i | 100* | i | 1.6 | i | i
Cc1ccc(C)c(OCCC(=O)OCC(=O)NCc2ccccc2)c1 | i | i | i | 0.03 | i | i
CCCCCOc1ccc(CSC(=N)N)cc1[N+](=O)[O-] | i | i | i | -8.5* | i | i
CCc1cc(=O)oc2cc(OCC(=O)N3CCC(C(=O)O)CC3)ccc12 | i | i | i | 0.06 | i | +
CC1CCN(CC(=O)Nc2cccc([N+](=O)[O-])c2)CC1 | i | 25* | i | -0.01 | i | i
O=C(N/N=C/c1cccnc1)c1ccc([N+](=O)[O-])cc1 | i | i | i | -0.5 | 6.82* | i
CN1CCN(Cc2c(C(=O)N/N=C/c3cccc(Br)c3)nnn2-c2nonc2N)CC1 | i | i | i | -1.77 | i | +
CCCC1CCC(c2ccc(OCC)cc2)=CC1=O (stereo not drawn) | i | i | i | 1.01 | i | i
Cc1ccc(C(OCC(O)CNC(CO)C(O)c2ccc([N+](=O)[O-])cc2)c2ccccc2)cc1 (stereo not drawn) | i | i | i | -5.16* | i | i
Cc1onc(-c2ccccc2)c1CNS(=O)(=O)c1cccc(Br)c1 | i | i | i | -6.36* | i | i
O=S(=O)(Nc1nc2ccccc2nc1NCC1CCCO1)c1ccccc1 (stereo not drawn) | i | i | i | 1.5 | i | i
CN(C)CCNC(=O)c1csc(Nc2cccc3ccccc23)n1 | i | i | -9.95* | 0.29 | i | i
CCOC(Cn1ccc(=O)[nH]c1=O)OCC | i | i | i | -0.34 | i | i
OCc1ccccc1OCCCN1CCC(Cc2ccccc2)CC1 | i | i | i | 0.79 | i | i
COc1cc(CNCCCN2CCOCC2)cc(Br)c1OCc1ccc(Cl)cc1 | i | i | i | -8.18* | i | i
CCOc1cc2c3c(c1)C(C)=CC(C)(C)N3C(=O)C2=O | i | i | i | 0.78 | i | i
O=S(=O)(c1ccc2ccccc2c1)N(CC1CO1)c1ccccc1 (stereo not drawn) | i | i | i | -0.55 | i | i
SMILES | ANO1 activ | TMEM16A inh | CHT block | Kir21 block | CHT PAM | Rce1 inh
c1ccc(Cc2nnc(-c3ccccc3)o2)cc1 | -6.78* | i | i | -0.93 | i | i
CCn1c(=O)cc(SCC(=O)NCc2ccco2)c2ccccc21 | i | i | i | -1.48 | i | i
CCn1ccnc1CN(C)Cc1c(C(=O)N2CCCCCCC2)nc2ccc(Cl)cn12 | i | i | i | 0.12 | i | x
CNC[C@@H](Cc1ccccc1)NC[C@@H](CC1CCCCC1)NCCCc1ccccc1 | i | i | i | -11* | i | i
Cc1ccc(N(CC2CO2)S(=O)(=O)c2ccc([N+](=O)[O-])cc2)cc1 (stereo not drawn) | i | i | i | -4.32* | i | i
COc1ccc(CCNc2ncnc3c2oc2ccccc23)cc1OC | i | 100* | i | 0.56 | i | i
Cc1cc(C(F)(F)F)nc(CCNC(=O)C2CCC(=O)N(Cc3cccc(F)c3)C2)n1 (stereo not drawn) | i | i | i | 1.27 | i | i
Cc1cc(C)nc(/N=C(\N)N2CCc3ccccc32)n1 | i | i | i | -2.31 | i | i
O=C(c1ccco1)N(CCC(c1ccccc1)c1ccco1)Cc1ccc(F)cc1 (stereo not drawn) | i | i | i | -4.41* | i | i
COc1ccc(C(CCN2CCCC(C)C2)c2c(OC)cc(OC)c3c(C)cc(=O)oc23)cc1 (stereo not drawn) | i | i | i | -0.1 | i | i
O=C(NCC1CC1)c1ccc(Nc2nc3ccc(Br)cc3[nH]2)cc1 | i | i | i | 2.97 | i | +
CN(C)CC(=O)Nc1ccc(S(N)(=O)=O)cc1 | i | i | i | 0.64 | i | i
CCc1ccc(OC(=O)Nc2ccccc2)cc1 | i | i | i | 2.3 | i | i
Cc1ccc2oc(C(=O)NCC(c3ccco3)N(C)C)c(C)c2c1 (stereo not drawn) | i | i | i | -1.6 | i | i
O=C(NCCc1ccc(Cl)cc1)C1COc2ccccc2O1 (stereo not drawn) | i | i | i | -4.74* | i | i
Clc1ccc(-n2ncc3c(NCC4CCCO4)ncnc32)cc1 (stereo not drawn) | i | i | i | 0.32 | i | i
COCCn1c(-c2cccs2)csc1=Nc1cccnc1 | i | i | i | 0.45 | i | x
OCCC1CN(Cc2ccc(-c3ccco3)cc2)CCN1Cc1ccsc1 (stereo not drawn) | i | i | i | -4.52* | i | i
CCCC(=O)N(CCN(Cc1ccccc1)C(=O)CCC)Cc1ccccc1 | i | i | i | -2.09 | i | i
COCc1cc(=O)n2[nH]cc(-c3ccccc3)c2n1 | i | i | i | -0.3 | i | i
COc1cc(/C=C2\C(=N)N3N=C(S(C)(=O)=O)SC3=NC2=O)ccc1OS(=O)(=O)c1ccccc1 | x | i | i | -0.01 | i | i
CC(C)c1cc(Br)ccc1OCCCN1C(=O)NC(C)(C)C1=O | i | i | i | -6.75* | i | i
CC(Oc1ccccc1)c1ccnn1S(C)(=O)=O (stereo not drawn) | i | i | i | 1.31 | i | i
NC(=S)c1cc2cc(Cl)ccc2oc1=O | i | i | i | 0.21 | i | i
CSc1ccc(Cl)c(C(=O)NCCCn2ccnc2)c1 | i | i | i | -0.04 | i | i
